# “And” between values parts separate entries of the source, which are not always exact repeats. Identical values can stand only once. Inconclusive results are not listed. Entries that show only a call come without a potency. Some structures have more than one record in an assay (separate samples or runs), and their calls can disagree. The source made the active and inactive calls. Unless noted, calls follow the shape of the dose curve; as a rule, active = well fitted curve in the direction sought with a large enough effect in the repeat runs; inconclusive = weak or mixed curves; inactive = no such curve, though single readings can be large; an effect the other way counts as inactive or inconclusive.
# What was measured:
# [1] = target: Acetylcholinesterase (Homo sapiens) (UniProt P22303); experiment: Acetylcholinesterase (AChE) small molecule antagonists: enzyme-based qHTS assay (AID 1347397; calls by dose curve; also: nearly all actives have a fitted effect of over 55% in size; also: potency is read from the fitted curve at half-maximal effect); conditions: Potency: AChE enzyme activity inhibition
# Method in brief: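 Recombinant human AChE, dispensed at 50 mU/mL, was preincubated with Tox21 10K compounds or DMSO vehicle for 30 min at room temperature. DTNB plus acetylthiocholine was then added, and thiocholine was measured colorimetrically after a further 10 min.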
# [2] = target: Acetylcholinesterase (Homo sapiens) (UniProt P22303); experiment: Acetylcholinesterase (AChE) small molecule antagonists: fluorescence cell-based qHTS assay (AID 1347398; calls by dose curve; also: nearly all actives have a fitted effect of over 50% in size; also: potency is read from the fitted curve at half-maximal effect); conditions: Potency: AChE activity
# Method in brief: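 Human SH-SY5Y cells were plated overnight at 37 C, exposed to compound for 30 min at 37 C, 5% CO2, then given acetylthiocholine plus Thiolite Green for 40 min at room temperature; thiocholine fluorescence (Ex/Em 490/520 nm) reports endogenous AChE activity.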
# [3] = target: Acetylcholinesterase (Homo sapiens) (UniProt P22303); experiment: Acetylcholinesterase (AChE) small molecule antagonists: enzyme-based qHTS assay with human liver microsomes (AID 1347399; calls by dose curve; also: nearly all actives have a fitted effect of over 60% in size; also: potency is read from the fitted curve at half-maximal effect); conditions: Potency: qHTS inhibition
# Method in brief: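 Recombinant human AChE (50 mU/mL in the enzyme mix) and human liver microsomes (0.25 mg/mL final) were preincubated with compound and NADPH (0.25 mg/mL final) for 30 min at 37 C. Acetylthiocholine/DTNB was then added; thiocholine was read colorimetrically after 10 min at room temperature.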
# [4] = target: Cytochrome P450 2D6 (Homo sapiens) (UniProt P10635); experiment: Cytochrome P450 Family 2 Subfamily D Member 6 (CYP2D6) small molecule antagonists: luciferase reporter qHTS assay (AID 1671196); also: nearly all actives have a fitted effect of over 50% in size; also: potency is read from the fitted curve at half-maximal effect
# Method in brief: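 Luminescence (RLU), read 20 min after detection reagent, indicated CYP2D6 conversion of proluciferin to luciferin during a 1 h NADPH-dependent reaction at room temperature.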
# [5] = target: Cytochrome P450 2C19 (Homo sapiens) (UniProt P33261); experiment: Cytochrome P450 Family 2 Subfamily C Member 19 (CYP2C19) small molecule antagonists: luciferase reporter qHTS assay (AID 1671197); also: nearly all actives have a fitted effect of over 65% in size; also: potency is read from the fitted curve at half-maximal effect
# Method in brief: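 Light output is proportional to CYP2C19 activity: proluciferin substrate is converted to luciferin, then detected by a luciferin detection reagent that also stops the 1 h, 37C NADPH-driven reaction. Ketoconazole serves as positive control.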
# [6] = target: Cytochrome P450 2C9 (Homo sapiens) (UniProt P11712); experiment: Cytochrome P450 Family 2 Subfamily C Member 9 (CYP2C9) small molecule antagonists: luciferase reporter qHTS assay (AID 1671198); also: nearly all actives have a fitted effect of over 50% in size; also: potency is read from the fitted curve at half-maximal effect
# Method in brief: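 CYP2C9 activity was measured with a P450-Glo proluciferin substrate. Enzyme–substrate mix was held with compound for 10 min at room temperature, then NADPH regeneration solution was added for 1 h at 37C. Luciferin product was read as luminescence.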
# [7] = target: Voltage-gated inwardly rectifying potassium channel KCNH2 (Homo sapiens) (UniProt Q12809); experiment: Human Ether-a-go-go-Related Gene (hERG) channel small molecule antagonists: fluorescence cell-based qHTS assay (AID 1671200);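 also: hERG-expressing U2OS cells given a thallium stimulus after FluxOR II dye loading; series mostly up to about 77 µM; nearly all actives have a fitted effect of over 50% in size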
# Method in brief: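 hERG-U2OS cells plated overnight at 37 C, loaded with FluxOR II dye 1 h at RT in dark; after 10 min, thallium stimulus added. Fluorescence (480/540 nm) read kinetically for 2 min at 1 s intervals.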
# [8] = target: Cytochrome P450 3A4 (Homo sapiens) (UniProt P08684); experiment: Cytochrome P450 Family 3 Subfamily A Member 4 (CYP3A4) small molecule antagonists: luciferase reporter qHTS assay (AID 1671201); also: nearly all actives have a fitted effect of over 50% in size; also: potency is read from the fitted curve at half-maximal effect
# Method in brief: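 P450-Glo CYP3A4 luminescent assay: compounds preincubated 10 min at room temperature with enzyme and proluciferin substrate, NADPH regeneration added, 1 h room-temperature reaction, stopped with luciferin detection reagent; luminescence read after 20 min. Ketoconazole positive control.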
# [9] = target: Cytochrome P450 1A2 (Homo sapiens) (UniProt P05177); experiment: Cytochrome P450 Family 1 Subfamily A Member 2 (CYP1A2) small molecule antagonists: luciferase reporter qHTS assay (AID 1671199); also: nearly all actives have a fitted effect of over 50% in size; also: potency is read from the fitted curve at half-maximal effect
# Method in brief: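 CYP1A2 turnover of a luminogenic substrate was quantified after 1 h with NADPH regeneration at room temperature. Furafylline served as positive control.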
# Cytochrome P450 1A2 (Homo sapiens), sequence (P05177 whole entry, looked up): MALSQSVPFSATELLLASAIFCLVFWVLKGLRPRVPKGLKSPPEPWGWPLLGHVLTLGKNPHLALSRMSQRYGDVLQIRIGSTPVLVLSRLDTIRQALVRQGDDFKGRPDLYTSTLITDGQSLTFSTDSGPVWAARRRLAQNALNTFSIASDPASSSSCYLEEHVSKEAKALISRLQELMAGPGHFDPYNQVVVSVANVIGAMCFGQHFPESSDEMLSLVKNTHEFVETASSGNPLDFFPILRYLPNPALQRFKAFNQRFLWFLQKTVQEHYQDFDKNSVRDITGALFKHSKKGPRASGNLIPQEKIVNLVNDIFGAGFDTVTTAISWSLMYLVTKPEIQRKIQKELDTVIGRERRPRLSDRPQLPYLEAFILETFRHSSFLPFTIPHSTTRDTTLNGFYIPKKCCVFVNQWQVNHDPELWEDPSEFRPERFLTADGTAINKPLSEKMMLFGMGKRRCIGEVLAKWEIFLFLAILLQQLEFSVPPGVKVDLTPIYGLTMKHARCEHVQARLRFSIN
# Cytochrome P450 2D6 (Homo sapiens), sequence (P10635 whole entry, looked up): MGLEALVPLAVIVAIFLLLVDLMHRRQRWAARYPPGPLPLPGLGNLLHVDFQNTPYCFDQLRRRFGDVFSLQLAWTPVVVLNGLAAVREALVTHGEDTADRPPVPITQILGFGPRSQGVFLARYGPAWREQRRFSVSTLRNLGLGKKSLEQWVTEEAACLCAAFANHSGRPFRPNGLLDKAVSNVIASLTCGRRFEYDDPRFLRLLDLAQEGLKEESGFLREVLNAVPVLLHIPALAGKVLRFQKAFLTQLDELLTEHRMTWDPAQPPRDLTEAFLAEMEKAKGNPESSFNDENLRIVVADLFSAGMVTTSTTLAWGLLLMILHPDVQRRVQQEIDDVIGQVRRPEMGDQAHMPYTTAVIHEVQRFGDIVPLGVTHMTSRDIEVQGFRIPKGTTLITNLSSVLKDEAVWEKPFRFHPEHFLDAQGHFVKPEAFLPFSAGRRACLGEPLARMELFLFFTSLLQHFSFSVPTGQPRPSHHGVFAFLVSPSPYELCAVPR
# Cytochrome P450 3A4 (Homo sapiens), sequence (P08684 whole entry, looked up): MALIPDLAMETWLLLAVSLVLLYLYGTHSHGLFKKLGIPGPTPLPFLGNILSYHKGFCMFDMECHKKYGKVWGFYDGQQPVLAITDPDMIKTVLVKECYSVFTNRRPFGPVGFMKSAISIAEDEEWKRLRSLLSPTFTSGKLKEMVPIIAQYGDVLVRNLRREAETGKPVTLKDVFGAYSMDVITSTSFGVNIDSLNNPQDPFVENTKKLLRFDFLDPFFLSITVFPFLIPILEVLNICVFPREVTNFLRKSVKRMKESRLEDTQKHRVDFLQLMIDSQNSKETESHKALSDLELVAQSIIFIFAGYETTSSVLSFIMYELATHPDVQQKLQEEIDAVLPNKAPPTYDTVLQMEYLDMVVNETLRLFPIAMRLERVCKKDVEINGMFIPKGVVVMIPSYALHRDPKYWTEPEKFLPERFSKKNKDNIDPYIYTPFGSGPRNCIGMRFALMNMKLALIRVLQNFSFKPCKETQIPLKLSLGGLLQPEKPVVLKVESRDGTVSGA
# Cytochrome P450 2C9 (Homo sapiens), sequence (P11712 whole entry, looked up): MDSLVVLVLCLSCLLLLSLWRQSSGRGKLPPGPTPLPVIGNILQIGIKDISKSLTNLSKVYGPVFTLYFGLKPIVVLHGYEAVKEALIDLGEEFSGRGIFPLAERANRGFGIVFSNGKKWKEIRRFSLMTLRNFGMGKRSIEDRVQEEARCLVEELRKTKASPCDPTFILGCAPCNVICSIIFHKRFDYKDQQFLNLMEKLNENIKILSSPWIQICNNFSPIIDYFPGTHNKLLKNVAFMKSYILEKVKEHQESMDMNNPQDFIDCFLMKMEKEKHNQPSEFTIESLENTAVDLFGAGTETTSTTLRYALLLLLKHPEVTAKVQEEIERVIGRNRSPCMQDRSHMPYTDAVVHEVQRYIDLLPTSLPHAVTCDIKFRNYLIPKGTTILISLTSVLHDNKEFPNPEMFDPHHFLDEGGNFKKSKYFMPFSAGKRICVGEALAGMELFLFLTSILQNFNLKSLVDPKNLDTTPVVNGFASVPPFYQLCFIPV
# Acetylcholinesterase (Homo sapiens), sequence (P22303 whole entry, looked up): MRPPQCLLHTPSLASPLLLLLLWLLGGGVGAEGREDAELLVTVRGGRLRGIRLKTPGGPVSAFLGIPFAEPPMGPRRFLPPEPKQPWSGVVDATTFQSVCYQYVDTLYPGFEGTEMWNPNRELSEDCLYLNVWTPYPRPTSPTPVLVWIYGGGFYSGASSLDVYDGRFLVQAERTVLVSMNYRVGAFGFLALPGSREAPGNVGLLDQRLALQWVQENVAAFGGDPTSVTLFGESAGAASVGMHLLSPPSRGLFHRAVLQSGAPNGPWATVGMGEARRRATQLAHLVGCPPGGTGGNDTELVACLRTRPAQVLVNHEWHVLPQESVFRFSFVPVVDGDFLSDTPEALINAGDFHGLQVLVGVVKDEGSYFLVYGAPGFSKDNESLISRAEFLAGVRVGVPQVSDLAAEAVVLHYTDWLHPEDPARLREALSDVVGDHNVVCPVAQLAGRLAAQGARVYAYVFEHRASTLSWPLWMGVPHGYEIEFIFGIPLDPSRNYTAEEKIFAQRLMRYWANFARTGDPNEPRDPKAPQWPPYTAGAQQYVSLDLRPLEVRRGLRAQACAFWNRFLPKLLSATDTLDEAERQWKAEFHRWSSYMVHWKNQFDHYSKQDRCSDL
# Cytochrome P450 2C19 (Homo sapiens), sequence (P33261 whole entry, looked up): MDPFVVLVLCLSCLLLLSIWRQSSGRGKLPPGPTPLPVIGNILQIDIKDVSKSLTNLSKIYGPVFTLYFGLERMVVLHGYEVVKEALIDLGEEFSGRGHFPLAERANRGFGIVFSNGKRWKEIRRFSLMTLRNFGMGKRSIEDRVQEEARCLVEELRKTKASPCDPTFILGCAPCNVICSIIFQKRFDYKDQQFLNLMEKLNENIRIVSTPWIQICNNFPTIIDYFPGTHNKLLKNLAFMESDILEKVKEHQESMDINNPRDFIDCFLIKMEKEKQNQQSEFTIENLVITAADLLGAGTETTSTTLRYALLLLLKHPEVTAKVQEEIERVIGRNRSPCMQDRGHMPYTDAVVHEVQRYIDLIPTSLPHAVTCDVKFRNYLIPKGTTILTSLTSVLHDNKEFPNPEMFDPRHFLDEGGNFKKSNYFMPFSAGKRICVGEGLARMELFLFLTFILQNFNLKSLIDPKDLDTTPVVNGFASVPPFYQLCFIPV
# Voltage-gated inwardly rectifying potassium channel KCNH2 (Homo sapiens), sequence (Q12809 whole entry, looked up): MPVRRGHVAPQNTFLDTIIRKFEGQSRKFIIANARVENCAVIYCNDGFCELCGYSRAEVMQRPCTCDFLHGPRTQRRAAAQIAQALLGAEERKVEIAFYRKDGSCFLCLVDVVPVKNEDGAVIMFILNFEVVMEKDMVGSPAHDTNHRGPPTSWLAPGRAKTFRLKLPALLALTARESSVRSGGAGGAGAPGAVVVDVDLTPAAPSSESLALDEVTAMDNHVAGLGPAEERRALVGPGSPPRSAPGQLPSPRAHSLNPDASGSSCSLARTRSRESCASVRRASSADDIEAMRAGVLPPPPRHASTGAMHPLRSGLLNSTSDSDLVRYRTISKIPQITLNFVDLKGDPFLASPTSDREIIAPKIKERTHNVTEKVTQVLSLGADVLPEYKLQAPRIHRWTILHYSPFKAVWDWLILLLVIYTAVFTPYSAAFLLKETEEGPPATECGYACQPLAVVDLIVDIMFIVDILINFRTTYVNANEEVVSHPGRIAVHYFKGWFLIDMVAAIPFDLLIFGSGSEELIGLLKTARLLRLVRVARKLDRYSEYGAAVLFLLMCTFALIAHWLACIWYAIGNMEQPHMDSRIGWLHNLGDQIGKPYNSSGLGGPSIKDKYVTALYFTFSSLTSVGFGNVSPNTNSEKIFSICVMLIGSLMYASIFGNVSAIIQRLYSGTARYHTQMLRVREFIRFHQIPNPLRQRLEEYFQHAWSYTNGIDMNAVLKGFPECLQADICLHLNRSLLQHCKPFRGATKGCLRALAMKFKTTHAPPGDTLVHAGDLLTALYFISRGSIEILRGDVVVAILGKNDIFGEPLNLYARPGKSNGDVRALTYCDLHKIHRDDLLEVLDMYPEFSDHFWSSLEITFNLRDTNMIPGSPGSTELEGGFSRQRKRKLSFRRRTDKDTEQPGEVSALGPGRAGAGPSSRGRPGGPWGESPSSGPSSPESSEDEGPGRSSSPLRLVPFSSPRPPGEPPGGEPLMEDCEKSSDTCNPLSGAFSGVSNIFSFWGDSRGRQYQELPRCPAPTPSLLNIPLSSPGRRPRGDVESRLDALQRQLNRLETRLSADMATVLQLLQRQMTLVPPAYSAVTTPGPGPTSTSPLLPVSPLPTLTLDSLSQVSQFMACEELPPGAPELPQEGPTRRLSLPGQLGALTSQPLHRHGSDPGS
Structure (SMILES),Potency [1],Potency [2],Potency [3],Potency [4],Potency [5],Potency [6],Potency [7],Potency [8],Potency [9]
O=C/C=C/c1ccccc1,inactive and 64 µM (active),inactive and 36 µM (active),inactive,inactive,inactive and 79.6 µM (active),inactive,inactive,inactive,
[N-]=[N+]=CC(=O)OC[C@H](N)C(=O)O,inactive,inactive,inactive,inactive and 30.9 µM (active),inactive,inactive,inactive,inactive,inactive
Nc1ccc([As](=O)(O)O)cc1,inactive,inactive,inactive,inactive,inactive,inactive,inactive,34.6 µM (active) and inactive,inactive
Cc1cc(Cl)ccc1OC(C)C(=O)O (stereo unspecified),inactive,inactive,inactive,inactive,78.3 µM (active) and inactive,44.1 µM (active) and inactive,inactive,inactive,
OC[C@@H](O)[C@H]1O[C@@H]2O[C@H](C(Cl)(Cl)Cl)O[C@@H]2[C@H]1O,inactive,inactive,inactive,inactive,35.5 µM (active) and inactive,inactive,inactive,inactive,inactive
C/C=C/c1ccc2c(c1)OCO2,inactive,inactive,inactive,inactive,inactive and 79.6 µM (active),inactive,inactive,inactive,39.9 µM (active)
FC(F)(F)c1ccc(Cl)cc1,inactive,inactive,inactive,inactive,inactive,inactive,inactive,inactive,
CCOC(=O)CC(SP(=O)(OC)OC)C(=O)OCC (stereo unspecified),3.38 µM (active) and 5.64 µM (active),954 nM (active) and 1.42 µM (active),60.2 µM (active) and 56.4 µM (active),inactive,53.6 µM (active),67.5 µM (active) and 71 µM (active),inactive,inactive,75.8 µM (active) and 71 µM (active)
CN(C)C(=O)Cl,inactive,inactive,inactive,inactive,inactive,inactive,inactive,inactive,inactive
N#Cc1cccc(C#N)c1,inactive,inactive,inactive,31.2 µM (active) and inactive,inactive,inactive,inactive,inactive,inactive
Nc1nc(N)nc(NC2CC2)n1,inactive,inactive,inactive,inactive,inactive,inactive,inactive,inactive,inactive
CN(C)CCC#N,inactive,inactive,inactive,inactive,inactive,inactive,inactive,inactive,inactive
Cc1cccc(N)c1,inactive,inactive,inactive,31.8 µM (active) and inactive,7.99 µM (active) and 45.1 µM (active) and 39.9 µM (active),8.96 µM (active) and 35.6 µM (active),inactive,3.18 µM (active) and inactive,31.8 µM (active) and inactive and 31.7 µM (active)
CCNc1nc(Cl)nc(NC(C)C)n1,inactive,inactive,inactive,inactive,inactive,inactive,inactive,inactive,
CN(C)C(=O)Nc1cccc(C(F)(F)F)c1,inactive,inactive,inactive,inactive,inactive,inactive,inactive,inactive,2.88 µM (active) and 3.99 µM (active)
Oc1c(Br)cc(Br)cc1Br,inactive,inactive,inactive,inactive,inactive,63.4 µM (active) and 39.9 µM (active) and inactive,inactive,inactive,
O=C(O)CCCc1ccc(N(CCCl)CCCl)cc1,inactive,inactive,inactive,inactive,inactive,inactive,inactive,inactive,inactive
COC(=O)Nc1cccc(OC(=O)Nc2cccc(C)c2)c1,inactive,inactive,inactive,inactive,35.6 µM (active),inactive,inactive,inactive,
C[C@H]1C(=O)O[C@@H]2CCN3CC=C(COC(=O)[C@](C)(O)[C@]1(C)O)[C@H]23,inactive,inactive,inactive,inactive and 30.9 µM (active),inactive,inactive,inactive,inactive,inactive
Cc1cccc(C)c1NC(=O)CN1CCCC1=O,inactive,inactive,inactive,inactive,inactive,inactive,inactive,inactive,inactive
COP(=S)(OC)Oc1ccc(SC)c(C)c1,inactive,inactive,inactive,39.5 µM (active) and 39.9 µM (active),1.57 µM (active) and 710 nM (active) and 1.1 µM (active),7.02 µM (active) and 6.33 µM (active) and 6.92 µM (active),inactive,,

Structure (SMILES),Potency [1],Potency [2],Potency [3],Potency [4],Potency [5],Potency [6],Potency [7],Potency [8],Potency [9]
CNCC(O)c1ccc(O)cc1 (stereo unspecified),inactive,inactive,inactive,39.9 µM (active),70.9 µM (active) and inactive,inactive,inactive,inactive,inactive
CSc1nnc(C(C)(C)C)c(=O)n1N,inactive,inactive,inactive,31.4 µM (active),inactive,inactive,inactive,inactive,
C[C@]12CC[C@H](O)CC1=CC[C@@H]1[C@@H]2CC[C@]2(C)C(=O)CC[C@@H]12,inactive,inactive,inactive,inactive,79.7 µM (active) and 71 µM (active) and inactive,44.8 µM (active) and 31.7 µM (active) and 19.5 µM (active),,inactive,inactive
Nc1cc(Cl)cc(Cl)c1,inactive,inactive,inactive,inactive,inactive,inactive,inactive,,
C=CC#N,inactive,inactive,inactive,inactive,inactive,inactive,inactive,inactive,
CCCCC(CC)C(=O)Cl (stereo unspecified),inactive,inactive,inactive,inactive,inactive,inactive,inactive,inactive,inactive and 63.3 µM (active)
CC[N+](=O)[O-],inactive,inactive,inactive,inactive,72.5 µM (active) and inactive,inactive,inactive,inactive,inactive
C=CCN=C=S,inactive,inactive,inactive,inactive,40.8 µM (active) and inactive,inactive,inactive,inactive,
CC(=O)/C=C/c1ccccc1,inactive,inactive,inactive,inactive and 35.6 µM (active),78.2 µM (active),inactive,inactive,inactive,
Cc1cccc(C)c1N,inactive,inactive,inactive,11.1 µM (active) and inactive,,inactive,inactive,inactive,
O=P1(NCCCl)OCCCN1CCCl (stereo unspecified),,,,,,,inactive,,
OCc1ccco1,inactive,inactive,inactive,inactive,,inactive and 44.8 µM (active),inactive,inactive,
Nc1ccc(N)cc1,,,,39.9 µM (active),,11.3 µM (active) and 28.3 µM (active) and 8.71 µM (active),inactive,,
N#CN=C(N)N,inactive,inactive,inactive,inactive,,inactive,inactive,inactive,
COc1cc(-c2ccc(N)c(OC)c2)ccc1N,,,,40.1 µM (active) and 39.5 µM (active) and 34 µM (active),,12.7 µM (active) [middle of 4 runs],inactive,,1.79 µM (active) [middle of 4 runs]
Sc1ccccc1,inactive,inactive,inactive,inactive,,32.2 µM (active) and 31.9 µM (active) and 56.4 µM (active),inactive,inactive,
OCCCCO,,,,,,,inactive,,
Cc1ccc(N)cc1,,,,5.06 µM (active) and 25.2 µM (active),35.8 µM (active) and 38.6 µM (active) and 31.7 µM (active),40.2 µM (active),inactive,inactive,
COS(=O)(=O)OC,inactive,inactive,inactive,inactive,,inactive,inactive,inactive,
ClCCOCCCl,inactive,inactive,inactive,inactive,,inactive,inactive,inactive,
C=CC(=O)OCCCCCC(C)C,inactive,inactive,inactive,inactive,,inactive,inactive,inactive,

Structure (SMILES),Potency [1],Potency [2],Potency [3],Potency [4],Potency [5],Potency [6],Potency [7],Potency [8],Potency [9]
CNc1cnn(-c2cccc(C(F)(F)F)c2)c(=O)c1Cl,inactive,inactive,inactive,inactive,,,inactive,34.3 µM (active),5.44 µM (active) and 10 µM (active)
CC12CC1(C)C(=O)N(c1cc(Cl)cc(Cl)c1)C2=O (stereo unspecified),inactive,inactive,inactive,inactive,,,inactive,inactive,9.99 µM (active) and 14.2 µM (active)
O=C(O)COc1ccccc1,inactive,inactive,inactive,inactive,,inactive,inactive,inactive,
OCC(O)CCl (stereo unspecified),inactive,inactive,inactive,inactive,,inactive,inactive,inactive,
C=CC(=O)OCC(CC)CCCC (stereo unspecified),,,,,,,inactive,,
CCOP(=S)(OCC)Oc1ccc([N+](=O)[O-])cc1,24.5 µM (active),71.9 µM (active) and 15.5 µM (active),905 nM (active) and 616 nM (active),,,1.61 µM (active) and 976 nM (active),,2.27 µM (active) and 2.75 µM (active),
C=C(C)C(=O)OCC(CC)CCCC (stereo unspecified),inactive,inactive,inactive,inactive,,inactive,inactive,inactive,
CC(C)c1cccc(C(C)C)c1O,inactive,inactive,inactive,,,,inactive,,
Cc1ccccc1N,,,,inactive and 40.7 µM (active),,40.7 µM (active) and 79.6 µM (active) and 35.6 µM (active),inactive,inactive and 28.8 µM (active) and 28.3 µM (active),
CC(=O)C1CCOC1=O (stereo unspecified),inactive,inactive,inactive,inactive,,inactive,inactive,inactive,
Oc1ccc(Cl)cc1,,,,,,,inactive,,
CCCCCCCCCCCCCCCCCC(=O)O,,,,35.3 µM (active) and inactive,,1.12 µM (active) and inactive,inactive,inactive,
CN(C)C(=O)C(c1ccccc1)c1ccccc1,inactive,inactive,inactive,inactive,,62.3 µM (active),inactive,inactive,
ClC(Cl)c1ccccc1,inactive,inactive,inactive,,,inactive,inactive,inactive,
Cc1cccc(N)c1C,inactive,inactive,inactive,71 µM (active),,,inactive,36.9 µM (active),36.9 µM (active) and 20 µM (active)
CNC(=O)Oc1cccc2ccccc12,,3.56 µM (active),inactive and 89.4 µM (active),39.6 µM (active) and inactive,,28 µM (active) and inactive,inactive,inactive,
NNc1ccccc1,,,,,,39.5 µM (active) and 39.8 µM (active) and 50.2 µM (active),inactive,,
CNC(=O)O/N=C/C(C)(C)SC,,,,inactive,40.3 µM (active) and inactive,,inactive,inactive,
CNC(=O)O/N=C/C(C)(C)S(C)(=O)=O,,,,inactive,inactive,inactive,inactive,inactive,
